An excerpt weighted towards active compounds, which were near 12% of everything screened.
ALDH1A1 block = inhibitors of human aldehyde dehydrogenase 1A1; P00352; Purified ALDH1A1, NADH fluorescence, propionaldehyde substrate; AID 1030; hit rate 7.3% among 220,000; Potency, µM (titrated, usually from 75.3 µM), inactives show at the highest dose activity, negative = inhibition, usual class: inhibitors; active means well fitted inhibition curve with a large enough effect, not every such curve was filed as active; inconclusive means small, poorly fitted or top-dose-only effect, or another doubt; inactive means no such curve, though single readings can be large or run the other way;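 further: plate controls were no enzyme wells and a reference inhibitor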
Target sequence (P00352 whole entry, looked up): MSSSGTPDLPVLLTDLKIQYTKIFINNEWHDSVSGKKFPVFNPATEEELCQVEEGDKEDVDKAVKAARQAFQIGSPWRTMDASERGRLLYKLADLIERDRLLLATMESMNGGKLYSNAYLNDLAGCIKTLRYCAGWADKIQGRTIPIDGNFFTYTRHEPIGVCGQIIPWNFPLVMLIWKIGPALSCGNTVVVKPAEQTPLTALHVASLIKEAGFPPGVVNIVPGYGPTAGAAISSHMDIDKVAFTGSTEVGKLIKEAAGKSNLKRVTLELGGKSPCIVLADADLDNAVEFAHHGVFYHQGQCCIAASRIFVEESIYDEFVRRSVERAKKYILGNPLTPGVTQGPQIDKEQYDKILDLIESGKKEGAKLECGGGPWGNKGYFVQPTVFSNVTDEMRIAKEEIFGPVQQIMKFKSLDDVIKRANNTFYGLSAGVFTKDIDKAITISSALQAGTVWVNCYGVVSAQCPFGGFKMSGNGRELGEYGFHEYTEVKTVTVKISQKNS
RORg inh = inhibitors of mouse ROR gamma transcriptional activity; P51450; Drosophila S2 Gal4-RORgamma UAS-luciferase reporter, 20 h; Potency, µM (series often up to 53.6 µM), inactives show at the top dose activity change, negative = inhibition, most hits filed as inhibitors; hit rate 5.4% among 310,000; AID 2551; further: nearly all actives have a fitted effect of over 60% in size
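Compounds are pin-transferred onto Drosophila Schneider cells expressing a copper-inducible Gal4–ROR gamma transactivation domain fusion. After 1 hr, copper sulfate is added to 700 uM final; luciferase is read 20 hr later.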
PLK1 PBD block = inhibitors of human PLK1 polo-box domain binding; AID 720504; hit rate 2.8% among 360,000; P53350; Potency, µM, for the others: max response, negative = inhibition, usual class: inhibitors; Plk1 PBD binding of FITC phosphopeptide, fluorescence polarization; further: series mostly up to about 57 µM; nearly all actives have a fitted effect of over 65% in size
VP16 counter = inhibits Gal4-VP16 luciferase reporter, ROR gamma counter-screen | Potency, µM (doses to about 53.6 µM), for the others: at the highest dose activity, negative = inhibition, most hits filed as inhibitors | Drosophila S2 Gal4-VP16 UAS-luciferase, luminescence, 20 h | hit rate 3.5% among 310,000;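 further: Gal4-VP16 expression switched on by copper sulfate through the metallothionein promoter; nearly all actives have a fitted effect of over 50% in size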
Sfp PPTase inh = Sfp phosphopantetheinyl transferase inhibition; hit rate 3.5% among 310,000; Biochemical Sfp PPTase activity, qHTS; Q9F4F7; Potency, µM, without a hit: largest response in the series, negative = inhibition, most hits filed as inhibitors;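 further: the enzyme is Sfp with the accession as filed and its product quenches rhodamine fluorescence; 0% = enzyme reaction without inhibitor and -100% = no enzyme wells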
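Compounds were incubated with enzyme (final 15 nM) for 15 min at room temperature before substrate addition started the reaction. Fluorescence at 525 nm excitation, 598 nm emission was recorded immediately and after 30 minutes.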
* = called active by the depositor; [ ] = remark or other dose. Unless noted, the call rests on the fitted dose curve; in most records, active means well fitted curve in the direction sought with a large enough effect; inconclusive means small, poorly fitted or top-dose-only effect, or another doubt; inactive means no such curve, though single readings can be large; an effect the other way counts as inactive or inconclusive. Unless noted, on the % scale 0 is the no-effect control and ±100 the full control effect; potency means the concentration at half of the fitted maximal effect.

Cc1nn(-c2ccccc2)c(Cl)c1/C=C1\SC(=S)N(CCCCCC(=O)O)C1=O was read as RORg inh -6%, PLK1 PBD block 24µM*, VP16 counter -2% and Sfp PPTase inh -4%.
Screening CCOC(=O)c1ccc(CNCc2ccccc2)cc1 returned ALDH1A1 block -2%, RORg inh 17%, PLK1 PBD block -19%, VP16 counter 2% and Sfp PPTase inh 8%.
O=C(N/N=C/c1cc(Cl)ccc1O)C(=O)Nc1ccccc1OC(F)(F)C(F)F was read as ALDH1A1 block -4%, RORg inh 0.89µM*, PLK1 PBD block -2%, VP16 counter 2.5µM* and Sfp PPTase inh 10%.
Screening Cc1ccc(S(=O)(=O)N2CCCCC2)cc1NC(=O)c1ccccc1Cl returned PLK1 PBD block -9%.
COc1cc(OC)cc(-c2noc([C@H]3C[C@H](O)[C@@H](CO)O3)n2)c1 was read as PLK1 PBD block -11%.
For S=c1[nH]nc(NCCCN2CCOCC2)s1 the results were RORg inh -33%, PLK1 PBD block 12µM*, VP16 counter -6% and Sfp PPTase inh 35µM*.
For CN1OC2C(=O)N(c3ccccc3)C(=O)C2C1c1ccc(F)cc1 (stereo not drawn) the results were ALDH1A1 block 8.9µM*, RORg inh 24%, PLK1 PBD block -6%, VP16 counter 0% and Sfp PPTase inh 9%.
Screening O=S(=O)(Nc1cccc(Oc2cnccn2)c1)c1ccc(F)cc1 returned ALDH1A1 block -5%, RORg inh 6%, PLK1 PBD block -15%, VP16 counter -5% and Sfp PPTase inh 13%.
`Cc1ccnc(NC(=O)c2ccc(Cl)c(NC(=O)c3ccccc3C)c2)c1` gave PLK1 PBD block 1% and Sfp PPTase inh 13%.
`COc1ccc(NC(=S)N(CCCN2CCOCC2)Cc2cn(C)c3ccccc23)cc1` gave ALDH1A1 block 0.56µM*, RORg inh inconclusive, PLK1 PBD block inconclusive, VP16 counter inconclusive and Sfp PPTase inh -15%.
For Cc1[nH]c(=S)sc1Cc1ccc(Cl)c(Cl)c1 the results were ALDH1A1 block 25µM*, RORg inh 16µM*, VP16 counter inconclusive and Sfp PPTase inh inconclusive.
For CC(C)C(C)(C#N)NC(=O)CSc1nnc(-c2ccncc2)n1Cc1ccccc1 (stereo not drawn) the results were ALDH1A1 block -4%, RORg inh 8%, PLK1 PBD block 21µM*, VP16 counter -6% and Sfp PPTase inh 11%.
Screening CC(C)NC(=O)Nc1nnc([C@@H]2C[C@H](O)[C@@H](CO)O2)s1 returned PLK1 PBD block -9%.
For COc1ccc2c(c1)/C(=N/N1C(=O)c3ccccc3C1=O)C(=O)N2 the results were ALDH1A1 block inconclusive, RORg inh 20%, VP16 counter -5%[10 µM] and Sfp PPTase inh -7%.
`CN(Cc1ccc2c(c1)CCCN2C)C(=O)[C@H]1O[C@@H](n2cnc3c(N)ncnc32)[C@H](O)[C@@H]1O` gave PLK1 PBD block -7%.
For Cc1ccccc1NC(=O)Cc1nc(CCl)cs1 the results were ALDH1A1 block 11µM*, RORg inh -40%, PLK1 PBD block inconclusive, VP16 counter 17% and Sfp PPTase inh -29%.
For CCCn1c(SCC(=O)N2CCCCC2)nnc1C(C)C the results were ALDH1A1 block inconclusive, RORg inh 16%, PLK1 PBD block 11µM*, VP16 counter 7% and Sfp PPTase inh 13%.
Screening COc1ccccc1-c1cc(C(F)(F)F)nc(S(=O)(=O)CCCC(=O)Nc2cc(C)on2)n1 returned ALDH1A1 block inconclusive, RORg inh 11µM*, PLK1 PBD block -14%, VP16 counter 7.9µM* and Sfp PPTase inh -4%.
Screening Cc1ccc(N2C(=O)c3sc4nnc(C)c(=O)n4c3C2=O)cc1 returned ALDH1A1 block 18µM*, RORg inh 26%, PLK1 PBD block -4%, VP16 counter 4% and Sfp PPTase inh 12%.
For CCC(C(=O)NC1CCCCCC1)c1ccccc1 (stereo not drawn) the results were PLK1 PBD block -1%.

Compound activity: PubChem, National Center for Advancing Translational Sciences (NCATS)
